From PubChem BioAssay (NCI)
About 83,000 compounds went through this panel and 20% of them were active in at least one assay; those are over-represented in the sample as a whole.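 Treatment: one concentration, 48 hours, 96-well format. Scoring: percent growth, with anything below 10 considered active.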 Unmarked numbers belong to inactive results. Calls of active or inactive are those of the source.

What was measured:
Test in all cases: NCI-60 one-dose screen, 48 h (100 = growth as untreated, 0 = no growth, -100 = all killed)
Conditions in all cases: 10 µM unless noted
SR leukemia = tested on: SR leukemia
RPMI-8226 leukemia = tested on: RPMI-8226 leukemia
OVCAR-8 ovarian = tested on: OVCAR-8 ovarian
OVCAR-5 ovarian = tested on: OVCAR-5 ovarian
OVCAR-4 ovarian = tested on: OVCAR-4 ovarian
SK-OV-3 ovarian = tested on: SK-OV-3 ovarian
IGROV1 ovarian = tested on: IGROV1 ovarian
OVCAR-3 ovarian = tested on: OVCAR-3 ovarian
HS 578T breast = tested on: HS 578T breast
NCI/ADR-RES ovarian = tested on: NCI/ADR-RES ovarian
T-47D breast = tested on: T-47D breast
BT-549 breast = tested on: BT-549 breast
MDA-MB-435 melanoma = tested on: MDA-MB-435 melanoma
SW-620 colon = tested on: SW-620 colon
MCF7 breast = tested on: MCF7 breast
HCT-116 colon = tested on: HCT-116 colon
HCC-2998 colon = tested on: HCC-2998 colon
KM12 colon = tested on: KM12 colon

SMILES | growth (SR leukemia) | growth (RPMI-8226 leukemia) | growth (OVCAR-8 ovarian) | growth (OVCAR-5 ovarian) | growth (OVCAR-4 ovarian) | growth (SK-OV-3 ovarian) [%] | growth (IGROV1 ovarian) | growth (OVCAR-3 ovarian) | growth (HS 578T breast) [%] | growth (NCI/ADR-RES ovarian) | growth (T-47D breast) | growth (BT-549 breast) | growth (MDA-MB-435 melanoma) | growth (SW-620 colon) | growth (MCF7 breast) | growth (HCT-116 colon) | growth (HCC-2998 colon) | growth (KM12 colon)
CN1CCN(C(=O)[C@]23CCC(C)(C)C[C@H]2C2=CC[C@@H]4[C@@]5(C)C/C(=C/c6cccnc6)C(=O)C(C)(C)[C@@H]5CC[C@@]4(C)[C@]2(C)CC3)CC1 | 15.5% | 19.1% | 54% | 100% | 58.1% | 83.8 | 85.6% | 52.7% | 54.2 | 59.1% | 34.5% | 82% | 59.1% | 44.6% | 22.9% | 20% | 66.6% | 55.1%
C=C1C(=O)O[C@H]2[C@H]1CC/C(COC(=O)NCc1c[nH]c3ccc(Br)cc13)=C\CC[C@@]1(C)O[C@@H]21 | 7.54% (active) | -29.2% (active) | -41.7% (active) | -20.7% (active) | 4.97% (active) | 86.9 | -46.8% (active) | -87.5% (active) | 34.3 | 43.5% | -68% (active) | -52.3% (active) | -56.5% (active) | -71.3% (active) | 16.6% | -83.1% (active) | 53.3% | 19.5%
CC(C)N1C(=O)S/C(=C2/SC(=O)N(C(C)C)C2=O)C1=O | 103% | 93.9% | 104% | 101% | 97.4% | 127 | 98.9% | 106% | 99.7 | 103% | 104% | 93.6% | 100% | 102% | 97.9% | 105% | 104% | 99.9%
COc1cc2nc(-c3ccc(C(F)(F)F)cc3)cc(OCCCN3CCCC3)c2cc1OC | 19.4% | 21.6% | 48.7% | 56.9% | 57.1% | 88.6 | 36.2% | 64.8% | 64.4 | 46.4% | 38.4% | 28.8% | -21.1% (active) | 28.6% | 44.7% | 23.6% | 70% | 36.4%
Cc1ccc(CNc2c3ccccc3nc3cc(NC(=O)CCN4CCCC4)ccc23)cc1 | -49.4% (active) | -44.6% (active) | 7.44% (active) | 20.7% | -38.4% (active) | 42.5 | 5.63% (active) | -73.3% (active) | 14.6 | 63.1% | 16.9% | 35.3% | 8.86% (active) | -57.4% (active) | -22.4% (active) | -77.9% (active) | -15.8% (active) | -6.45% (active)
Cc1ccc(NC(C(=O)c2ccccc2)c2ccccc2)cc1 (configuration not stated) | 69% | 25.6% | 45.9% | 78.4% | 49.5% | 95.5 | 57.6% | 29.4% | 32.7 | 92.8% | 25.9% | 42.2% | 30.6% | 67.1% | 38.5% | 35.6% | 55.1% | 23.7%
CCCNC(=O)Oc1ccc(/C(=C(\C)c2ccccc2)c2ccc(OCCCN(C)C)cc2)cc1 | 4.87% (active) | 63.4% | 86.6% | 80.5% | 79.7% | 71.9 | 89.5% | 83% | 55.3 | 77.7% | 33.3% | 83% | 63% | 90% | 21.7% | 54.2% | 64.8% | 67.2%
C=CC(=O)N[C@@H](/C=C/C(=O)OCC)Cc1ccc(-c2cc(Cl)cc(Cl)c2)cc1 | 7.26% (active) | -2.44% (active) | 16.8% | 55.8% | 10.7% | 26.7 | 36.2% | 13.5% | 40.3 | 8.7% (active) | -4.93% (active) | 4.23% (active) | 1.71% (active) | 11.7% | 4.06% (active) | 11.1% | 41.6% | 24.2%
Brc1ccc(Nc2csc(-c3ccccn3)n2)cc1 | 97.3% | 98% | 98.6% | 76.6% | 101% | 82.8 | 63.4% | 95.7% | 92.4 | 93.5% | 82.6% | 101% | 100% | 71% | 87.2% | 88.8% | 92.2% | 72.7%
